EBV LMP1 NFkB – Epstein-Barr LMP1 NF-kappaB reporter inhibition. LMP1-induced NF-kappaB luciferase reporter cells, luminescence. inhibition, % at 12.5 µM. 350,000 compounds, 0.69% hits. AID 504558; in the data active = inhibition above about 41%;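 note: 0% = neutral control wells and 100% = reference inhibitor control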
MITF TRPM1 HTS – MITF TRPM1 promoter activation in melanoma cells. activation, % at 12.5 µM. AID 588334. SK-MEL-5 TRPM1-promoter luciferase, 24 h; % of positive control, neutral wells = 0. 300,000 compounds, 0.75% hits;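 active = mean activation of at least 80% with every replicate also reaching 80%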;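 note: 0% = neutral control wells and 100% = parthenolide positive control wells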
TRPM1 prom inh – inhibitors of MITF-driven TRPM1 promoter in melanoma cells. SK-MEL-5 TRPM1 promoter luciferase, 24 h. inhibition, % at 12.5 µM. 330,000 compounds, 0.83% hits. AID 488899;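 active = mean inhibition across replicates of 60% or more, whatever share of single replicates reaches that level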
LGR2 inh – blocks bursicon-induced cAMP signaling via Drosophila LGR2. HEK293 LGR2, CRE-luciferase, bursicon-stimulated, 4 h. inhibition, % at 9.99 µM. 380,000 compounds, 0.35% hits. AID 720647;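 active = drop in luminescence signal, shown as inhibition above about 50% in the replicate tests, limit read from the data, passing the limit was not always enough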;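 note: agonist challenge used bursicon conditioned medium at about half maximal strength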
TROY signal inh – blocks TROY-dependent signaling in reporter cells; Q293 LMP1-TROYcd NF-kB luciferase reporter, 4 h; inhibition, % at 10 µM; 360,000 compounds, 0.98% hits;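 active = compounds whose plate-normalised and pattern-corrected inhibition of the luciferase reporter signal at the single screening dose is 50% or more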
TWEAK Fn14 block – inhibitors of TWEAK-Fn14 interaction signaling; inhibition, % at 10 µM; TWEAK-stimulated Fn14 reporter cells, luciferase luminescence, 8 h; 360,000 compounds, 2% hits; AID 1159606; in the data active = inhibition above about 50%
Numbers without * were called inactive; . = no result given. Shown are actives, neighbours in structure and some others; about 3% of the full set was active somewhere.

SMILES | EBV LMP1 NFkB | MITF TRPM1 HTS | TRPM1 prom inh | LGR2 inh | TROY signal inh | TWEAK Fn14 block
C[C@@H]1CN([C@H](C)CO)C(=O)c2cc(-c3ccccc3F)cnc2O[C@@H]1CN(C)C(=O)C1CCC1 | . | . | . | 8.5 | . | .
Cc1ccc(C(=O)CN2/C(=C(\O)c3ccccc3)C(=O)c3ccccc3S2(=O)=O)c(C)c1 | 1.2 | . | -4.8 | . | 36.6 | 1.7
COc1ccc(NC(=O)N(C)C[C@@H]2Oc3ccc(NC(=O)NC(C)C)cc3CC(=O)N([C@@H](C)CO)C[C@H]2C)cc1 | . | . | . | -9.3 | . | .
O=C(C[C@H]1CC[C@@H]2[C@H](COC[C@H](O)CN2Cc2ccncc2)O1)NCc1ccccc1Cl | . | . | . | 7.0 | . | .
CN(C)CCCN(C(=O)c1cc(Cl)sc1Cl)c1nc2cc3c(cc2s1)OCO3 | -12.7 | -9.9 | 11.4 | -6.1 | -116.7 | -43.3
CO[C@H]1CN(C)C(=O)c2ccc(NC(=O)NC(C)C)cc2OC[C@@H](C)N(Cc2cocn2)C[C@H]1C | . | . | . | -0.7 | . | .
Cc1cc(C)c2nc(C)cc(Nc3ccc(C(=O)NCCO)cc3)c2c1 | -7.0 | . | 0.1 | 3.8 | -27.2 | -18.6
c1ccc(Nc2nc(-c3ccncc3)cs2)cc1 | -42.6 | 143.6* | -144.8 | . | -63.6 | 10.4
CC(=O)c1cccc(NS(=O)(=O)c2ccc(N/C=C/C(=O)c3ccc(F)cc3)cc2)c1 | 14.8 | -17.0 | 17.7 | 13.9 | 41.4 | 88.8*
C=C1C(=O)[C@]23C[C@H]1CCC2[C@]1(C)C(=O)CC[C@@](C)(C(=O)O)C1C[C@@H]3O (stereo not given in full) | . | . | . | 12.0 | 20.1 | 72.2*
COC(=O)C1=C(C)N(Cc2cccc(C(F)(F)F)c2)C(=NCc2ccc(OC)cc2)NC1c1cccc(Cl)c1 (stereo not given) | . | . | . | 58.6* | . | .
CC1CCCN(CCOc2ccc3ccccc3c2Br)C1 (stereo not given) | -32.0 | 95.9* | -94.2 | -28.1 | -79.6 | -42.4
Cc1ccc(S(=O)(=O)Nc2ccc3c(c2)CC(=O)N([C@H](C)CO)C[C@H](C)[C@H](CN(C)C(=O)Nc2ccc(F)cc2)O3)cc1 | . | . | . | -9.3 | . | .
COC(=O)c1ccc(COc2ccc(/C=C(\C#N)c3nc4ccccc4[nH]3)cc2OC)o1 | -25.0 | -9.1 | 10.3 | . | 5.0 | 59.7*
O=C(/C=C/c1ccc(Br)cc1)c1ccc(NC2=NCCCS2)cc1 | 23.5 | -54.7 | 55.1 | 7.8 | -14.0 | 59.3*
COc1cc(CNCCN2CCOCC2)ccc1OCc1ccc(Cl)cc1 | -7.4 | 24.5 | -24.0 | . | -60.1 | 5.3
O=S(Cc1ccc(Br)cc1)Cc1nnc(SCc2c(F)cccc2Cl)n1-c1ccccc1 (stereo not given) | 15.3 | -12.7 | 12.5 | -4.6 | 22.4 | 48.5
O=C(C[n+]1cc(-c2ccc(Cl)cc2)n2c1CCCCC2)c1ccccc1 | -3.2 | . | 0.2 | -43.8 | -47.9 | -18.1
O=C(Nc1ccc(-c2nc3ccc(NC(=O)c4cccs4)cc3[nH]2)cc1)c1cccs1 | -15.4 | -77.2 | 79.1* | . | -1.0 | -127.5
CN(C)CC(C)(C)CNS(=O)(=O)c1ccc(OC(F)(F)F)cc1 | 46.6* | 5.2 | 0.6 | 6.2 | 3.5 | 0.7
CC1=CN2C(=N)/C(=C/c3ccco3)C(=O)N=C2S1 | -35.4 | 57.0 | -55.9 | 39.9 | 40.0 | 81.2*
COc1cccc(S(=O)(=O)N[C@@H]2CC[C@H](CC(=O)NC3CCC3)O[C@@H]2CO)c1 | . | . | . | -4.0 | . | .
COc1ccc(-c2nn(-c3ccccc3)cc2/C=C2/SC(=S)N(CCC(=O)O)C2=O)c(C)c1 | 10.7 | -2.4 | -0.6 | . | 61.0* | 13.9
COc1ccc(NC(=O)Nc2ccc3c(c2)[C@@H]2C[C@@H](CC(=O)NCCc4ccccc4)O[C@@H](CO)[C@@H]2O3)cc1 | . | . | . | -20.3 | . | .
Fc1c(F)c(C(F)(F)F)c(F)c(F)c1N/N=C\c1cccs1 | -6.1 | -7.8 | 8.1 | . | 39.6 | 60.3*
SMILES | EBV LMP1 NFkB | MITF TRPM1 HTS | TRPM1 prom inh | LGR2 inh | TROY signal inh | TWEAK Fn14 block
N#CC(C#N)=C1C=CC=CN1/C(=C\c1ccco1)C(=O)c1ccc(-c2ccccc2)cc1 | -31.7 | -70.6 | 72.7* | 4.6 | 32.4 | 88.5*
O=C(CCCn1c(=O)c2cccn2c2cccnc21)N1CCN(c2ccccc2F)CC1 | 6.5 | 9.9 | -0.3 | 1.9 | 11.0 | -21.2
O=[N+]([O-])c1ccc(CS(=O)c2ccccc2)cc1 (stereo not given) | 7.6 | 5.9 | -7.0 | . | 0.5 | 9.5
O=C1C=C(Nc2ccccc2)c2ccccc2C1=O | 1.7 | -102.1 | 102.5* | 47.7 | -0.7 | -1.5
COc1cccc(/C=N/Nc2snc(SC)c2C#N)c1O | -5.7 | 2.1 | -7.8 | 20.2 | 42.4 | 75.3*
CC(CCc1ccco1)N(C)S(=O)(=O)c1csc(C(N)=O)c1 (stereo not given) | 51.9* | 11.4 | -9.4 | -14.6 | 12.3 | -11.6
COc1cccc(-c2ccc3n(c2=O)C[C@H]2[C@H](CO)[C@@H](C(=O)NCCN4CCCCC4)N(C)[C@@H]32)c1 | . | . | . | 1.1 | . | .
O=C(CSc1ccc(-c2nc3ccccc3[nH]2)cn1)Nc1ccc2c(c1)OCCO2 | -56.7 | 146.3* | -149.2 | . | -34.6 | -25.6
CC(CCc1ccccc1)NC(=O)CNC(=O)c1cccs1 (stereo not given) | -0.6 | -3.5 | 4.3 | 16.3 | 4.9 | 60.9*
CC1CN/C(=C\C(=O)c2ccc(Cl)cc2)C(=O)N1 (stereo not given) | 33.4 | -1.3 | -1.1 | . | -13.4 | 73.4*
NC(=O)C1CCN(C(=O)c2ccc3c(c2)S(=O)(=O)c2ccccc2C3=O)CC1 | -2.6 | 5.6 | -12.0 | -8.9 | -16.7 | -11.8
O=C(Nc1ccc(S(=O)(=O)N2CCOCC2)cc1)c1ccc([N+](=O)[O-])s1 | -9.9 | -83.3 | 84.2* | -8.5 | 10.6 | -29.1
O=C(NC(=S)Nc1ccc(NC(=O)c2cccs2)cc1)c1ccco1 | 5.8 | 9.2 | -9.7 | -8.3 | -6.5 | -1.9
CN1C(=O)c2cc(NC(=O)C3CCCCC3)ccc2OC[C@H]2O[C@@H](CC(=O)NCc3ccccc3F)CC[C@@H]21 | . | . | . | -13.1 | . | .
Cc1nn(C(=O)CN2C(=O)c3ccccc3C2=O)c(C)c1Br | 5.3 | -13.3 | 13.4 | . | . | 94.7*
COc1ccc(CN2CCOCC2)cc1OC | 2.0 | 16.3 | -13.5 | . | . | 98.5*
COc1cc(C)c(CN2CCC(Cc3ccccc3)CC2)cc1C | 15.1 | . | -8.3 | 32.3 | 10.3 | -6.4
CN(Cc1nccs1)C(=O)c1ccc2nc(Cc3ccccc3F)oc2c1 | -29.2 | 113.3* | -113.4 | -71.2 | -69.3 | -31.6
C=C1CCC[C@]2(C)C[C@H]3OC(=O)C(CN4CCCCC4CO)[C@H]3CC12 (stereo not given in full) | 90.6* | -77.6 | 78.8* | 22.4 | 25.1 | 50.9*
O=C(NCC1CCCCC1)[C@H]1[C@H](CO)[C@H]2Cn3c(ccc(-c4ccccc4)c3=O)[C@@H]1N2 | . | . | . | -8.0 | . | .
O=C(C[C@H]1C=C[C@H](NS(=O)(=O)c2ccc(F)cc2)[C@H](CO)O1)NCc1ccccc1F | . | . | . | 12.6 | . | .
NC(=S)n1[nH]c(-c2ccc([N+](=O)[O-])cc2)c(N=Nc2ccccc2[N+](=O)[O-])c1=O | -2.3 | -4.6 | 7.9 | 1.2 | 2.9 | -5.7
C=CCn1c(-c2ccc(OC)cc2)csc1=Nc1c(C)n(C)n(-c2ccccc2)c1=O | 42.5* | -22.7 | 22.7 | . | 11.1 | 10.1
